Laboratory results as given in the OligoGym collection.

What follows are sequences tested against C6orf203 (assay: pooled miR-30 sensor sort-seq; sequence = guide strand). Conditions: shRNA.
Also: reference of the scale not given here.

Sequence	sensor-assay potency score (higher = more potent)
TTCAGGACAACATCATACCGAA	-0.635
TTACTTTTGAGTCTTACGGAAA	-1.38
TTAAACTTTTCCACCGCCGTAA	-0.414
TTTCACTTTCAGTCTTCTCTTC	0.689
TTAGTAGATTTTGTAGACCTTA	-0.225

What follows are sequences tested against C6orf223 in the same assay as above. Conditions: shRNA.

Sequence	sensor-assay potency score (higher = more potent)
TAATTAGAGCGCATTAGCCGTG	-0.678
TTCTTCTGGATGCTCTGACCAT	-0.868
TTTCTTCTCGCGCTCGGGGTGT	-0.841
TAGAGGAGAGCTCTGAGCCTGG	-0.55
TTTGAGGACAGCTGAAGTCTTG	-0.66
TTGAGGACAGCTGAAGTCTTGC	-0.761
AAGTCTTGCCACTTCTTCTGGA	-0.0269
AAACACTCTGTCTTCCTGCTTT	0.482
TAATTTCTTCTCGCGCTCGGGG	-0.685
TCTTCTGGATGCTCTGACCATC	-1.03
AATTAGAGCGCATTAGCCGTGC	-0.806
TTGGCTGAGTCAGACTCTCGGA	-0.102

Each sequence was assayed against C6orf48 in the same assay as above. Conditions: shRNA.

Sequence	sensor-assay potency score (higher = more potent)
TCACACAGGATAATACAGGAAA	-0.815
AAGTTCTTAGGATATGCCCAGC	-0.846
TTCCATAGCAAGGAAGGAGAAC	-0.82
AGTTGCAGGAATCACTGTCTAA	-1.7
TGTCAGCAAATTCCATAGCAAG	-1.37
TGACAGCTGCTCACACAGGATA	-1.51
TAAGTTCTTAGGATATGCCCAG	-0.415
TCAAGTTGCAGGAATCACTGTC	0.907
ATATTGTGTCAGCAAATTCCAT	-1.29
TTAGGATATGCCCAGCACCAGG	-1.71
ATAGCAAGGAAGGAGAACAGGC	-1.07
TATTGTGTCAGCAAATTCCATA	-0.54

The sequences below were run against C6orf58 in the same assay as above. Conditions: shRNA.

Sequence	sensor-assay potency score (higher = more potent)
TTGGATCAGCTAATCTGCCTGT	0.319
TAGATTTATCCACATTGTCAAG	-1.66
TAGAATAATAATCATATCTGTC	-0.538
TTACTGATTGTCAAGTTCGAGT	-0.967
TTTATCCACATTGTCAAGCATA	-1.01
TATGATTTTATACATCCCCATT	-1.55
TAATTCATTAATCATTTCCTGA	-0.771
TATTCTGTTCATTATCTGGTGC	-0.148
TTCTGTACAAAGATAACCTATA	-1.09
TTACACCAGAATCAACCGCAGC	-1.25
TTTCTGTACAAAGATAACCTAT	-0.334
